Test results taken from the supplement of paper PMC13380429.
A number with no mark means an inactive call.

System: Vero E6 infected with SARS-CoV-2
Test: inhibition of SARS-CoV-2 cytopathic effect; higher = more antiviral protection, active = above 15
Settings: 48 h

Compound	inhibition of SARS-CoV-2 cytopathic effect (1 nM) [%]	inhibition of SARS-CoV-2 cytopathic effect (8.33 nM) [%]	inhibition of SARS-CoV-2 cytopathic effect (100 nM) [%]	inhibition of SARS-CoV-2 cytopathic effect (833.33 nM) [%]	inhibition of SARS-CoV-2 cytopathic effect (10000 nM)
CCN(CC)CCNC(=O)c1cc(S(C)(=O)=O)ccc1OC [tiapride]	1.6	-0.89	-0.61	0.66	2.27%
CCOC(=O)CNC(=O)[C@@H]1CCCN1C(=O)Cc1ccccc1	0.67	-0.95	3.29	2.08	1.46%
CC(C)[N+](C)(CCC(C(N)=O)(c1ccccc1)c1ccccc1)C(C)C [isopropamide-iodide]	1.15	1.26	2.29	1.52	1.2%
COC(=O)[C@H](Cc1cccc(C(=N)N)c1)[C@@H](C)NC(=O)c1ccc(-c2cc[n+]([O-])cc2)cc1 [otamixaban]	-2.31	-2.54	-1.48	-0.51	-3.22%
NS(=O)(=O)NCCNc1nonc1/C(=N/O)Nc1ccc(F)c(Br)c1	-1.72	-0.99	-3.11	3.1	-1.01%
CCOc1nc2cccc(C(=O)O)c2n1Cc1ccc(-c2ccccc2-c2noc(=O)[nH]2)cc1 [azilsartan]	0.19	1.58	2.59	2.65	0.22%
CNC(=O)c1ccccc1Nc1cc(Nc2ccc(N3CCOCC3)cc2OC)ncc1C(F)(F)F	0.1	-1.1	-2.99	-4.38	-3.64%
Cc1cccc(C)c1OCC(=O)N[C@@H](Cc1ccccc1)[C@@H](O)C[C@H](Cc1ccccc1)NC(=O)[C@H](C(C)C)N1CCCNC1=O [Lopinavir]	0.81	-0.07	0.62	-0.42	6.72%
CCCc1c(OCCCCc2nnn[nH]2)ccc(C(C)=O)c1O [tomelukast]	-8.82	-9.23	-10	-8.13	-6.02%
Nc1ccn([C@@H]2O[C@H](CO)[C@@H](O)[C@@H]2O)c(=O)n1 [cytarabine]	-0.13	2.91	2.21	-1	-2.58%
CCOc1cc(C(C)(C)C)ccc1C1=N[C@@](C)(c2ccc(Cl)cc2)[C@@](C)(c2ccc(Cl)cc2)N1C(=O)N1CCN(CCCS(C)(=O)=O)CC1	-1.23	-0.35	1.86	1.64	5.99%
O=c1[nH]cnc2nc[nH]c12 [hypoxanthine]	4.22	2.78	1.76	0.21	2.46%
CC(C(=O)O)c1cccc(Oc2ccccc2)c1 (stereo not given) [fenoprofen]	-0.67	-2.89	0.97	-1.9	-3.01%
Nc1ccc(S(=O)(=O)Nc2ccccn2)cc1 [sulfapyridine]	-1.16	0.08	0.38	-1.04	-4.35%
CC(C)(O)C(=O)Nc1ccc([N+](=O)[O-])c(C(F)(F)F)c1 [2-hydroxyflutamide]	0.48	0.38	-0.65	-2.57	-4.93%
COc1cc2ncnc(Nc3ccc(Cl)cc3F)c2cc1OC	1.92	-0.75	-1.55	-5	-11.2%
CC(C)C[C@H](NC(=O)[C@@H](O)[C@H](N)Cc1ccccc1)C(=O)O [ubenimex]	-0.51	-0.09	2.6	0.25	1.71%
COCCN1CCN(Cc2ccc(-c3n[nH]c4c3C(=O)c3c(NC(=O)NN5CCOCC5)cccc3-4)cc2)CC1	0.81	-16.4	0.61	2.47	9%
C[C@@H]1C[C@H]2[C@@H]3C[C@H](F)C4=CC(=O)C=C[C@]4(C)[C@@]3(F)[C@@H](O)C[C@]2(C)[C@@]1(O)C(=O)CO [flumethasone]	0.24	-0.72	1.45	0.62	0.56%

Compound	inhibition of SARS-CoV-2 cytopathic effect (1 nM) [%]	inhibition of SARS-CoV-2 cytopathic effect (8.33 nM) [%]	inhibition of SARS-CoV-2 cytopathic effect (100 nM) [%]	inhibition of SARS-CoV-2 cytopathic effect (833.33 nM) [%]	inhibition of SARS-CoV-2 cytopathic effect (10000 nM)
Cc1nccn1CC1CCc2c(c3ccccc3n2C)C1=O (stereo not given) [ondansetron]	3.14	0.05	-1.38	-1.32	3.44%
O=C(Oc1cccc2cccnc12)c1ccccc1 [benzoxiquine]	1.28	1.56	-0.45	-1.05	-3.29%
C[N+]12CCC(CC1)C(OC(=O)C(O)(c1ccccc1)c1ccccc1)C2 (stereo not given) [clidinium]	-2.04	1.76	-0.23	0.86	-1.97%
CC(=O)NC[C@H]1CN(c2ccc(N3CCN(C(=O)CO)CC3)c(F)c2)C(=O)O1 [eperezolid]	-1.15	-0.41	-0.04	0.64	0.19%
CN(C)CC[C@@]1(c2ccc(Cl)cc2)Cc2ccccc2C(=O)O1 (racemic)	-1.76	-2.36	-1.71	-2.86	-3.54%
CCN(Cc1ccc(Cl)nc1)/C(=C/[N+](=O)[O-])NC [nitenpyram]	0.79	-0.17	-0.29	-1.84	1.08%
CC[C@H]1OC(=O)C[C@@H](O)[C@H](C)[C@@H](O[C@@H]2O[C@H](C)C[C@H](N(C)C)[C@H]2O)[C@@H](CC=O)C[C@@H](C)C(=O)/C=C/[C@]2(C)O[C@H]2[C@@H]1C [rosamicin]	1.84	0.4	-1.22	2.62	9.6%
Cc1ccc(C(=O)C(C)CN2CCCCC2)cc1 (stereo not given) [tolperisone]	-0.13	-1.26	-0.59	-1.06	0.32%
COC(=O)[C@@H]1C[C@H](OC(C)=O)C(=O)[C@H]2[C@@]1(C)CC[C@H]1C(=O)O[C@H](c3ccoc3)C[C@]21C [salvinorin-A]	-2.48	-1.89	-1.61	-0.35	0.69%
O=C(c1ccccc1)c1ccc2n1CCC2C(=O)O (stereo not given) [ketorolac]	-4.39	-2.99	-1.5	2.44	-4.37%
NCCS(=O)(=O)O [taurine]	-2.1	-0.91	-1.56	0.1	-0.28%
NCCS [cysteamine]	1.07	0.1	0.28	-1.61	-4.62%
O=C(NCc1ccc(OC(F)(F)F)cc1)C1c2ccccc2C(=O)N1C1CCOCC1 (stereo not given)	-3.69	-4.75	-1.62	-1.7	2.59%
O=C(CCCN1CCC2(CC1)C(=O)NCN2c1ccccc1)c1ccc(F)cc1 [spiperone]	1.92	1.62	0.95	9.61	81.1% (active)
O=C(O)CCC(=O)Nc1ccc(S(=O)(=O)Nc2nccs2)cc1 [succinylsulfathiazole]	-0.25	0.46	0.51	0.85	-0.56%
CN1c2c([nH]c(N)nc2=O)NC[C@@H]1CNc1ccc(C(=O)N[C@@H](CCC(=O)O)C(=O)O)cc1 [metafolin]	4.85	2.72	1.95	0.81	2.93%
C[C@]12C=CC(=O)C=C1CC[C@@H]1[C@@H]2[C@@H](O)C[C@@]2(C)[C@H]1CC[C@]2(O)C(=O)COP(=O)(O)O [prednisolone-sodium-phosphate]	-6.31	-10	-8.54	-9.6	-4.78%
CNC(=O)CN(CCN(CCN(CC(=O)[O-])CC(=O)NC)CC(=O)[O-])CC(=O)[O-].[Gd+3] [gadodiamide]	-0.88	-0.45	-3.37	-0.21	1.36%
CCOc1cn(-c2ccc(F)cc2C)nc1C(=O)Nc1ccc(Oc2ccnc3cc(OC)c(OC)cc23)c(F)c1	-0.58	-1.4	-1.89	0.24	-1.4%
